About 83,000 compounds went through this panel and 20% of them were active in at least one assay; those are over-represented in the sample as a whole.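 How to read the values: 0–100, growth inhibition (40 = 60% inhibited); 0, no net growth; -100 to 0, cell death (-40 = 40% of starting cells died; -100 = all dead).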 Values without a mark were called inactive. Activity calls are given as the source filed them. How the source made its calls: active means growth percent below 10; inactive means the rest.
Experiments:
Test in all cases: NCI-60 one-dose screen, 48 h (100 = growth as untreated, 0 = no growth, -100 = all killed)
HCT-15 colon = conditions: 10 µM unless noted
HT29 colon = conditions: 10 µM unless noted
SNB-75 CNS = conditions: 10 µM unless noted
SNB-19 CNS = conditions: 10 µM unless noted
U251 CNS = conditions: 10 µM unless noted
PC-3 prostate = conditions: 10 µM unless noted
UACC-62 melanoma = conditions: 10 µM unless noted
LOX IMVI melanoma = conditions: 10 µM
SK-MEL-28 melanoma = conditions: 10 µM unless noted
SK-MEL-5 melanoma = conditions: 10 µM unless noted

Structure (SMILES)	growth (HCT-15 colon)	growth (HT29 colon)	growth (SNB-75 CNS)	growth (SNB-19 CNS)	growth (U251 CNS)	growth (PC-3 prostate) [%]	growth (UACC-62 melanoma)	growth (LOX IMVI melanoma)	growth (SK-MEL-28 melanoma)	growth (SK-MEL-5 melanoma)
CCOC(=O)Nc1nccs1	104%	100%	111%	111%	98.9%	97.7	99.7%	103%	111%	
CCCCOC(=O)c1ccc(NC(=O)CCl)cc1	14.9%	12.8%	68.9%	62.6%	4.55% (active)		52.9%	-43.4% (active)		58.7%
Nc1nnc2cc(F)ccc2n1	99.4%	111%	75.1%	99.2%	110%	96.6	105%	96.3%	108%	
CC(C)c1ccc(C(=O)OCCCl)cc1	94%	109%	94%	91.1%	101%		110%	97.1%	92%	100%
CCCCCC/C=C\CCCCCCCCCc1cc(O)cc(OC)c1O	3.68% (active)	8.67% (active)	6.11% (active)	24%	10.2%		6.32% (active)	-86.3% (active)	24%	-29% (active)
Cc1cc2nc(C)c(C)nc2cc1C	107%	108%	99.4%	111%	98.3%		99.5%	97.2%	110%	95.3%
O=C1CSc2ccccc2N1	118%	100%	76.2%	96.3%		93.1	106%	88%	105%	109%
Nc1ccccc1SC1CC(=O)N(c2ccc(Cl)c(Cl)c2)C1=O (stereo not given)	118%	96.2%	79.9%	96.6%	103%		87.6%	98.5%	108%	
N#Cc1ccc(OC(=O)Nc2cc(Cl)cc(Cl)c2)cc1	3.2% [100 µM] (active)	2.78% [100 µM] (active)	-9.78% [100 µM] (active)	15.4% [100 µM]	4.68% [100 µM] (active)		-33.1% [100 µM] (active)		5.58% [100 µM] (active)	
O=S(=O)(c1ccc(NC(=S)NCc2cccnc2)cc1)N1CCCCC1	57.2%	55.2%	78.4%	60.6%		25.3	93.7%	56.5%		74.2%
O=C(Nc1cccc(Cl)c1)c1ccc(Cl)cc1Cl	96.3%	86.5%	84.7%	96.9%	90.7%			98.5%	101%	96.1%
Nc1ccn(C2OC(CO)C(O)C2F)c(=O)n1 (stereo not given)	95.8%	79%	79.5%	90.5%	78.6%		77.7%	79.6%	60.5%	92.5%
COc1cccc(C(=O)O)c1OC	101%	96.8%	90.8%	106%	98.2%			99%	102%	104%
N#C/C(=C\c1ccc2c(c1)OCO2)c1ccccc1	49.4%	35.5%	76.2%	86.4%	55%		69.7%	78.3%	87.7%	54.6%
CCNCC(C)(C)O	104%	109%	79.4%	102%	104%		102%	101%	101%	
CCCCCCCCCc1ccc(OC(C)=O)cc1	111%	102%	99.4%	103%		94.1	107%	104%	107%	103%
Cc1c(Cl)cccc1NC(=S)NC(=O)c1ccccc1	92.6%	90.3%	90.5%	107%	84.9%		92.7%	99.3%	102%	90.1%
NC(CCl)=NCC12CC3CC(CC(C3)C1)C2	9.53% (active)	-13.6% (active)	13.2%	22.2%	6.8% (active)		32.7%	-33.6% (active)	55.3%	5.92% (active)
S=CN1CCCCC1	99.9%	108%	93.2%	109%	89.1%		106%	99%	103%	104%
COc1cc2c(c(OC)c1OC)-c1ccc(SC)c(=O)cc1[C@@H](NC1OC(CO)C(O)C(O)C1O)CC2 (stereo not given in full)	14.8%	0.658% (active)	24.9%	71.5%		15.7	43.3%	22.3%	61.1%	-18.3% (active)
Cc1[nH]n(-c2ccccc2)c(=O)c1C=NC(=S)C(N)=S	99.3%	111%	87.5%	96.8%	100%		93%	99.7%	110%	99.3%
C=CCc1cc(OC)c(O)c(OC)c1	98.7%	99.7%	90.9%	109%	97.2%		103%	101%	108%	
Cc1ccc2[nH]c3ccccc3c2c1	79.6%	102%	98.4%	105%	96.2%		98.4%	97%	111%	
Clc1cccc(Cl)c1C1CSc2ccccc2N=C1c1ccccc1 (stereo not given)	54.7%	26.8%	64.9%	97.4%		55	68.9%	-4.86% (active)	90.4%	86.8%
CNc1ccccc1C(N)=O	101%	103%	91.8%	94.8%		116	93.8%			101%
CNc1ccccc1C(=O)N/N=C/C=C/c1ccccc1	33.8%	3.82% (active)	-15.6% (active)	53.9%		18.7	49.3%	14.7%	39.3%	18.2%
C(=C\c1ccncc1)/c1ccncc1	96.3%	99%	89.6%	94.5%	97.1%		90.1%	94.2%	104%	101%
ClCC(Cl)[C@@H]1CC2C=CC1C2 (stereo not given in full)	109%	107%	93.6%	104%	99.5%		98.7%	97.7%	106%	99.1%

Reference: PubChem BioAssay (NCI)
